Compound activity as filed in PubChem.
Pf Dd2 inh = inhibitors of Plasmodium falciparum Dd2 growth. P. falciparum Dd2 growth, SYBR Green, 72 h. Potency, µM (series often up to 28.9 µM), for inactives: at the top dose activity, negative = inhibition, usual class: inhibitors. 120,000 tested, 4.3% active. AID 1347417; active = well fitted inhibition curve with a large enough effect;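 also: plate controls were DMSO vehicle for no effect and reference drug for full effect; nearly all actives have a fitted effect of over 65% in size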
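Readout: SYBR Green fluorescence, 485 nm excitation, 535 nm emission, after ~16 h lysis at 37C. Before that, Dd2-infected red cells (2.5% hematocrit) grew 72 h with compound, 29 uM top final concentration.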
* marks the source's active call; other numbers are inactive results; i = inactive; [ ] = remark or other dose. Only a selection was taken, and hits are over-represented in it overall. Potency is read from the fitted curve at half-maximal effect.

SMILES	Pf Dd2 inh
CS(=O)(=O)N1C[C@H]2CCN(C(=O)c3cc(Cl)ccc3F)C[C@H]21	10%
CCOC(=O)c1cccc(NC(c2nnc(-c3ccccc3)o2)c2ccccc2F)c1 (stereo not given)	i
COc1ccccc1CC(=O)Nc1ccc2nc(N3CCC(C)CC3)cc(C)c2c1	3%
CCN(CC)C(=O)CCc1c(C)nn(-c2ccc(F)cc2)c1Oc1ccccc1F	i
Cc1cc(C(=O)N2CCC3(CCCN(C(C)C)C3=O)C2)c(-c2ccccc2)o1 (stereo not given)	-25%
COc1ccc(C(C(=O)O)N2CCN(C(=O)c3ccco3)CC2)c(OC)n1 (stereo not given)	-25%
Cc1ccc2c(c1)nc1n2[C@@H](CNCc2ccncc2F)COC1	20%[44.1 µM]
Cc1cccc(Cl)c1NC(=O)N1CCC2(CC1)C(C(=O)O)CC(=O)N2C (stereo not given)	-3%
CC1CCCCN1C(=O)CN1CCSc2ccccc21 (stereo not given)	33%
COCCn1c(=O)n([C@H]2CCCN(C(=O)c3cc(C)nn3C)C2)c2ncccc21	-8%
COCC1CN(C)CC12CCN(Cc1ccc(F)c(Cl)c1)CC2 (stereo not given)	5µM*
Cc1ccc(S(=O)(=O)NCCc2nnc3ccc(SCc4ccccc4C)nn23)cc1	7.9µM*
O=C(CCn1cncn1)N1CCOC(CC(c2ccccc2)c2ccccc2)C1 (stereo not given)	-9%
COc1cc(Cl)c(C)cc1NC(=O)CN1c2ccccc2S(=O)(=O)c2ccccc21	-7%
CC1CCN(S(=O)(=O)C2CCS(=O)(=O)C2)CC1 (stereo not given)	-7%
COCCCn1c(C(C)NC(=O)OCc2ccccc2)nc2cccnc21 (stereo not given)	2%
O=C(NCCOc1ccccc1)[C@@H]1C[C@@H](c2ccc(F)cc2)N([S+](=O)([O-])c2cccnc2)C1	-22%
O=C(/C=C/c1ccco1)Nc1ccc(F)cc1	-14%
CCOc1ccccc1NC(=O)N1CCC(c2noc(COC)n2)C1 (stereo not given)	-7%
CCOc1ccc(NC(=O)C2Cn3cccc3C(=O)N2)cc1 (stereo not given)	-4%
COc1cccc(CN2CCc3nc(Nc4ccc5c(c4)OCCO5)ncc3C2)c1	-20%
Cc1nc(-c2ccc(C)c(S(=O)(=O)N3CCC(C(=O)Nc4ccc(Cl)cc4)CC3)c2)no1	11µM*
Cc1cc(C(F)(F)F)n2ncc(C(=O)N3C[C@@H](C)[C@](O)(C4CCC4)C3)c2n1	14µM*
Cc1ccc(O)c(C(CC(=O)NCC2(c3ccccc3)CCCC2)c2ccccc2)c1 (stereo not given)	10µM*
CCOCCn1cnc(-c2ccccc2)c1-c1cccc(C#N)c1	i
SMILES	Pf Dd2 inh
Cc1nc2c(c(-c3ccc(O)cc3)n1)CN(C(=O)C1CCCC1)CCC2	-11%
O=C(Nc1ccc2ncnc(N3CCCCC3)c2c1)c1cc(F)ccc1F	i
Cc1ccc(NC(=O)CCn2ccn3nc4c(c3c2=O)CCCC4)cc1	i
Cc1ccc(C(=O)N2CC(c3nnc(C(C)C)o3)C3(CCOCC3)C2)cc1 (stereo not given)	12%
O=C(NCc1ccccn1)C1CCN(C(=O)c2ncn3c2COC(c2ccc(Cl)cc2)C3)CC1 (stereo not given)	i
COCCNC(=O)[C@H]1C[C@H](Oc2cccnc2)CN1C(=O)c1cccs1	-14%
Cc1ccc(C)c(N2CCN(Cc3csc(C)c3C)CC2)c1	i
Cc1ccc(NC(=O)CC2Nc3ccccc3NC2=O)cc1C (stereo not given)	-6%
COc1ccc(-c2cc(N3CCC(NC(=O)c4ccccc4C)C3)n[nH]2)cc1 (stereo not given)	i
COc1ccc(F)cc1-c1ccccc1CN	10µM*
COc1ccc(N2CC(c3noc(-c4cc(F)ccc4F)n3)CC2=O)cc1 (stereo not given)	67%
CCCCN(C)CCCNC(=O)C1CCN(S(=O)(=O)CC)CC1	9%
COCCN(Cc1ccc(C)cc1)Cc1ccc(C#N)cc1	i
Cc1occc1C(=O)N1CCC(CCC(=O)N2CCN(c3ccccc3)CC2)CC1	-8%
O=C1Nc2ccccc2CN(CC2CCCCC2)C12CCNCC2	11µM*
O=C1CCN(S(=O)(=O)c2ccccc2)CCCN(Cc2ccc3[nH]ccc3c2)CCN1	11µM*
CCn1nccc1C(=O)NCCC1CCN(C(=O)Nc2ccccc2)CC1	1%
Cc1noc(C2CC3(CCN(C(=O)Cc4c[nH]c5ccccc45)CC3)CN2C)n1 (stereo not given)	-12%
COC(=O)c1cccc(-c2nccn2CC(O)c2ccccc2)c1 (stereo not given)	-21%
O=C1Nc2ccccc2CN(C/C=C/c2ccccc2)C12CCNC2 (stereo not given)	11µM*
Cc1ccc(C)c(NC(=O)c2ccc3c(c2)CCN3S(=O)(=O)c2ccccc2)c1	-19%
NCC(=O)N1Cc2ccccc2CC2(CCN(CC3CCOCC3)C2)C1 (stereo not given)	8.9µM*
NC(=O)CN1C(=O)C2(SCC(=O)N2c2cccc(F)c2)c2ccccc21 (stereo not given)	13%
COc1cccc(Cn2nnc3c(=O)[nH]c(C4CCCN(C(=O)c5ccc(C)cc5)C4)nc32)c1 (stereo not given)	10µM*
CCOC(=O)c1cnc2c(C)c(Cl)ccc2c1NCCc1ccccc1	-10%
SMILES	Pf Dd2 inh
Cc1ncc2n1C(=O)N(C1CCN(C(=O)c3ccccc3Cl)CC1)C2	10%
CCCCNC(=O)CC(c1cccc(OC)c1)c1c[nH]c2ccccc12 (stereo not given)	i
Cn1cnnc1C1CCN(C(=O)C2CCCN(C(N)=O)C2)CC1 (stereo not given)	5%
CC(C)(C)OC(=O)N1CCC(c2c(C(=O)O)cnn2-c2ccc(F)cc2F)CC1	5%
COC(=O)N1CCn2ncc(C(=O)Nc3ccc(Cl)cc3Cl)c2C1	-3%
COCc1nc2ccccc2n1CCOc1cccc(C)c1	22%
COCC(=O)N1CCC(N2C(=O)C3(CCCCC3)C2c2ccccc2)CC1 (stereo not given)	-30%
c1cncc(Nc2cc3c(cn2)CN(Cc2ccc4[nH]ccc4c2)CCN3)c1	2.8µM*
COc1cc(C2Nc3c(C)cc(C)cc3-c3cc(C)nn32)cc(OC)c1O (stereo not given)	-4%
Cc1ccc(C2Cn3nnc(C(=O)N4CCN(C(=O)c5ccccc5)CC4)c3CO2)cc1 (stereo not given)	i
CCn1nccc1C(=O)Nc1cccc(-c2nnc3n2CCCC3)c1	8.9µM*
Cc1ccc(-c2c(CN3CCN(c4cc(C)ccc4C)CC3)csc2C)cc1	10µM*
COc1ccc(Cl)cc1NC(=O)N1CCC2(CC1)Oc1ccccc1C(=O)N2Cc1ccc(F)cc1	13µM*
FC(F)(F)c1cccc(-c2cc(-c3ccncc3)c3cncn3c2)c1	-13%[44.1 µM]
CN(C)[C@@H]1CN(C(=O)c2ccsc2)CC[C@]1(O)c1ccccc1	i[5.79 µM]
CC(C)n1ccnc1C1CCCN(S(=O)(=O)c2ccccc2Cl)C1 (stereo not given)	i
CCOC(=O)c1ccc(N2C(=O)c3[nH]nc(-c4ccc(C)cc4)c3C2c2cccs2)cc1 (stereo not given)	11µM*
CCC1c2nccn2CCCN1C(=O)c1c(C)noc1C (stereo not given)	-3%
O=C1NCCN2CC3(CCN(C(=O)c4ccco4)CC3)CC12 (stereo not given)	12%
CCOc1ccc(-n2c(Cc3ccccc3)nnc2SCc2nc(-c3ccccc3C)no2)cc1	-16%
